Test results taken from PubChem BioAssay AID1159580 (chemical genetic matrix, 2015).
The campaign covered roughly 5,500 compounds. About 2,000 (36%) were called active. Not shown: some 18% with an inconclusive outcome. No stated cut-off is given here; in the data, active means normalized growth mostly below about 0.91 (no sharp cut-off); inconclusive means no clear call, values can overlap the other calls; inactive means mostly above about 0.92. The list shows a part of the results.

Assay: chemical genetic growth profiling, strain panel (AID 1159580);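 further: tested at 20 µM; growth read once vehicle control cultures reached saturation at 30 °C; 1 = growth at the plate median or of vehicle wells; lower values mean less growth of the strain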
Conditions: growth OD

Measured: normalized growth

O=c1oc2c(O)c(O)cc3c(=O)oc4c(O)c(O)cc1c4c23
active: S. cerevisiae deletion strains, locus YJR075W, strain HOC1, active compounds read low 0.684 | S. cerevisiae deletion strains, locus YKL160W, strain elf1, active compounds read low 0.82 | S. cerevisiae deletion strains, locus YKL190W, strain CNB1, active compounds read low 0.712 | S. cerevisiae deletion strains, locus YKR001C, strain vps1, active compounds read low 0.54 | S. cerevisiae deletion strains, locus YKR091W, strain srl3, active compounds read low 0.924 | S. cerevisiae deletion strains, locus YLL001W, strain dnm1, active compounds read low 0.747 | S. cerevisiae deletion strains, locus YLL026W, active compounds read low 0.686 | S. cerevisiae deletion strains, locus YLL041C, strain sdh2, active compounds read low 0.904 | S. cerevisiae deletion strains, locus YLR027C, strain aat2, active compounds read low 0.772 | S. cerevisiae deletion strains, locus YLR039C, strain RIC1, active compounds read low 0.407 | S. cerevisiae deletion strains, locus YLR058C, strain SHM2, active compounds read low 0.578 | S. cerevisiae deletion strains, locus YLR221C, strain rsa3, active compounds read low 0.717 | S. cerevisiae deletion strains, locus YLR258W, strain gsy2, active compounds read low 0.747 | S. cerevisiae deletion strains, locus YLR262C, strain YPT6 (second series), active compounds read low 0.648 | S. cerevisiae deletion strains, locus YLR262C, strain YPT6, active compounds read low 0.556 | S. cerevisiae deletion strains, locus YLR268W, strain sec22, active compounds read low 0.356 | S. cerevisiae deletion strains, locus YLR320W, strain mms22, active compounds read low 0.617 | S. cerevisiae deletion strains, locus YLR330W, strain CHS5, active compounds read low 0.584 | S. cerevisiae deletion strains, locus YLR342W, strain FKS1 (second series), active compounds read low 0.401 | S. cerevisiae deletion strains, locus YLR342W, strain FKS1, active compounds read low 0.628 | S. cerevisiae deletion strains, locus YLR357W, strain rsc2, active compounds read low 0.627 | S. cerevisiae deletion strains, locus YLR370C, strain arc18, active compounds read low 0.422 | S. cerevisiae deletion strains, locus YLR371W, strain rom2, active compounds read low 0.605 | S. cerevisiae deletion strains, locus YLR384C, strain iki3, active compounds read low 0.724 | S. cerevisiae deletion strains, locus YLR418C, strain cdc73, active compounds read low 0.366 | S. cerevisiae deletion strains, locus YML016C, strain PPZ1, active compounds read low 0.626 | S. cerevisiae deletion strains, locus YML032C, strain rad52, active compounds read low 0.66 | S. cerevisiae deletion strains, locus YML120C, strain ndi1, active compounds read low 0.581 | S. cerevisiae deletion strains, locus YML124C, strain tub3, active compounds read low 0.778 | S. cerevisiae deletion strains, locus YMR058W, strain fet3, active compounds read low 0.848 | S. cerevisiae deletion strains, locus YMR078C, strain ctf18, active compounds read low 0.875 | S. cerevisiae deletion strains, locus YMR129W, active compounds read low 0.886 | S. cerevisiae deletion strains, locus YMR205C, strain PFK2, active compounds read low 0.685 | S. cerevisiae deletion strains, locus YMR223W, strain ubp8, active compounds read low 0.612 | S. cerevisiae deletion strains, locus YMR231W, strain pep5, active compounds read low 0.728 | S. cerevisiae deletion strains, locus YMR263W, strain SAP30, active compounds read low 0.616 | S. cerevisiae deletion strains, locus YNL067W, strain RPL9B, active compounds read low 0.572 | S. cerevisiae deletion strains, locus YNL071W, strain lat1, active compounds read low 0.86 | S. cerevisiae deletion strains, locus YNL128W, strain TEP1, active compounds read low 0.558 | S. cerevisiae deletion strains, locus YNL153C, strain GIM3, active compounds read low 0.492 | S. cerevisiae deletion strains, locus YNL209W, strain ssb2, active compounds read low 0.444 | S. cerevisiae deletion strains, locus YNL233W, strain BNI4, active compounds read low 0.594 | S. cerevisiae deletion strains, locus YNL271C, strain bni1, active compounds read low 0.885 | S. cerevisiae deletion strains, locus YNL298W, strain CLA4, active compounds read low 0.907 | S. cerevisiae deletion strains, locus YNL307C, strain MCK1, active compounds read low 0.787 | S. cerevisiae deletion strains, locus YNL322C, strain KRE1 (second series), active compounds read low 0.685 | S. cerevisiae deletion strains, locus YNR049C, strain mso1, active compounds read low 0.896 | S. cerevisiae deletion strains, locus YNR052C, strain pop2, active compounds read low 0.365 | S. cerevisiae deletion strains, locus YOL147C, strain pex11, active compounds read low 0.658 | S. cerevisiae deletion strains, locus YOR001W, strain rrp6, active compounds read low 0.735 | S. cerevisiae deletion strains, locus YOR061W, strain CKA2, active compounds read low 0.618 | S. cerevisiae deletion strains, locus YOR069W, strain VPS5, active compounds read low 0.69 | S. cerevisiae deletion strains, locus YOR070C, strain gyp1, active compounds read low 0.593 | S. cerevisiae deletion strains, locus YOR080W, strain dia2, active compounds read low 0.638 | S. cerevisiae deletion strains, locus YOR083W, strain WHI5, active compounds read low 0.717 | S. cerevisiae deletion strains, locus YOR106W, strain vam3, active compounds read low 0.507 | S. cerevisiae deletion strains, locus YOR136W, strain idh2, active compounds read low 0.796 | S. cerevisiae deletion strains, locus YOR144C, strain elg1, active compounds read low 0.68 | S. cerevisiae deletion strains, locus YOR184W, strain ser1, active compounds read low 0.538 | S. cerevisiae deletion strains, locus YOR265W, strain rbl2, active compounds read low 0.771 | S. cerevisiae deletion strains, locus YOR270C, strain vph1, active compounds read low 0.467 | S. cerevisiae deletion strains, locus YOR290C, strain snf2, active compounds read low 0.167 | S. cerevisiae deletion strains, locus YOR316C, strain cot1, active compounds read low 0.852 | S. cerevisiae deletion strains, locus YPL051W, strain arl3, active compounds read low 0.627 | S. cerevisiae deletion strains, locus YPL055C, strain LGE1, active compounds read low 0.624 | S. cerevisiae deletion strains, locus YPL078C, strain atp4, active compounds read low 0.767 | S. cerevisiae deletion strains, locus YPL106C, strain sse1, active compounds read low 0.809 | S. cerevisiae deletion strains, locus YPL240C, strain hsp82, active compounds read low 0.864 | S. cerevisiae deletion strains, locus YPL241C, strain CIN2, active compounds read low 0.816 | S. cerevisiae deletion strains, locus YPR163C, strain tif3, active compounds read low 0.876 | S. cerevisiae deletion strains, locus YPR167C, strain met16, active compounds read low 0.725 | S. cerevisiae deletion strains, strain wtn01, active compounds read low 0.511 | S. cerevisiae strains, strain wild type, active compounds read low 0.605
inactive: S. cerevisiae deletion strains, locus YKL009W, strain mrt4, active compounds read low 0.978 | S. cerevisiae deletion strains, locus YKL068W, active compounds read low 0.994 | S. cerevisiae deletion strains, locus YKL085W, strain MDH1 (second series), active compounds read low 0.972 | S. cerevisiae deletion strains, locus YKL085W, strain MDH1, active compounds read low 0.972 | S. cerevisiae deletion strains, locus YKR026C, strain gcn3, active compounds read low 0.992 | S. cerevisiae deletion strains, locus YLR102C, strain apc9, active compounds read low 0.933 | S. cerevisiae deletion strains, locus YLR113W, strain HOG1, active compounds read low 0.981 | S. cerevisiae deletion strains, locus YMR125W, strain sto1, active compounds read low 1 | S. cerevisiae deletion strains, locus YMR307W, strain GAS1, active compounds read low 0.731 | S. cerevisiae deletion strains, locus YNL183C, strain NPR1, active compounds read low 0.922 | S. cerevisiae deletion strains, locus YNL248C, strain rpa49, active compounds read low 0.912 | S. cerevisiae deletion strains, locus YNL250W, strain rad50, active compounds read low 0.947 | S. cerevisiae deletion strains, locus YOL012C, strain htz1 0.268 | S. cerevisiae deletion strains, locus YOR231W, strain MKK1, active compounds read low 0.972 | S. cerevisiae deletion strains, locus YPL256C, strain CLN2, active compounds read low 1.01 | S. cerevisiae deletion strains, locus YPR119W, strain clb2, active compounds read low 0.947 | S. cerevisiae deletion strains, locus YPR141C, strain kar3, active compounds read low 0.987
